According to PubChem BioAssay (Tox21):
Inconclusive results are not listed. Calls of active or inactive are those of the source. Unless noted, calls follow the shape of the full dose curve.

Columns and labels:
[1] = Nuclear factor erythroid 2-related factor 2/antioxidant responsive element (Nrf2/ARE) small molecule agonists: luciferase reporter gene qHTS assay in human keratinocytes (AID 1919969); also: nearly all actives have a fitted effect of over 35% in size; also: potency is read from the fitted curve at half-maximal effect
[2] = target: Gonadotropin-releasing hormone receptor (Homo sapiens) (UniProt P30968); test: Human gonadotropin-releasing hormone receptor (GnRHR) small molecule agonists, calcium flux assay in GnRHR-HEK293 cells (AID 1920063); also: nearly all actives have a fitted effect of over 35% in size
Summary of the method: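 We seeded human GnRHR-expressing HEK293 cells for 18 hours, loaded them with calcium dye for an hour at 37 C, added test compounds, and recorded fluorescence intensity kinetically for three minutes.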

[3] = G protein-coupled receptor (GPCR) small molecule agonists, calcium flux assay: HEK293 wild type cell line counter screen (AID 1920065); also: potency is read from the fitted curve at half-maximal effect
Summary of the method: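 Calcium-sensitive dye, loaded 1 h at 37 C into cells cultured 18 h, reports compound-evoked calcium release as fluorescence (Ex/Em 480/540), measured over 3 min. Agonist mode; 15-point titrations, triplicate.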

[4] = p53 small molecule agonists, cell-based qHTS assay with human liver microsomes (AID 1963577);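 also: p53 response element beta-lactamase reporter cells with liver microsomes plus NADPH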
Summary of the method: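 16 h, 37 C exposure of p53RE-bla cells to compounds with human liver microsomes and NADPH (0.5 mg/mL final each); detection via LiveBLAzer mixture, 2 h dark at room temperature.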

[5] = p53 small molecule agonists, cell-based qHTS assay with rat liver microsomes (AID 1963578); also: potency is read from the fitted curve at half-maximal effect
Summary of the method: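 With rat liver microsomes and NADPH present (0.5 mg/mL final each), p53RE-bla cells are treated with compound for 16 h at 37 C. LiveBLAzer detection mixture is then applied for 2 h at room temperature in the dark.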

[6] = p53 small molecule agonists, cell-based qHTS assay with human liver microsomes: qHTS cell viability counter screen (AID 1963579); also: nearly all actives have a fitted effect of over 45% in size; also: potency is read from the fitted curve at half-maximal effect
Summary of the method: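 In this multiplexed counter screen, the reporter plates were subsequently treated with CellTiter-Glo so that cell viability, reflected by luminescence, could be recorded for p53RE-bla cells dosed 16 h with compounds under microsomal activation (HLM and NADPH).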

[7] = p53 small molecule agonists, cell-based qHTS assay with rat liver microsomes: qHTS cell viability counter screen (AID 1963580); also: nearly all actives have a fitted effect of over 45% in size
Summary of the method: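 HCT-116 p53RE-bla, 4,000 cells/well, 5 h pre-incubation; cpd + rat liver microsomes 0.5 mg/mL + NADPH 0.5 mg/mL (final); 16 h, 37 C; CellTiter-Glo, 30 min RT; luminescence.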

[8] = p53 small molecule agonists, cell-based qHTS assay (AID 1963582; active = well fitted activation curve with a large enough effect in the signal ratio in the repeat runs, not every such curve was filed as active; the % refers to the signal ratio)
Summary of the method: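 In this cell-based concentration-response screen, a p53 response element drives beta-lactamase; cells received DMSO-borne compounds after 5 h culture and were incubated a further 16 h before FRET substrate development.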

[9] = target: 5-hydroxytryptamine receptor 2A (Homo sapiens) (UniProt P28223); test: 5-hydroxytryptamine receptor 2A (HTR2A) small molecule agonists, cell-based qHTS assay (AID 1963587); also: nearly all actives have a fitted effect of over 30% in size; also: potency is read from the fitted curve at half-maximal effect
Summary of the method: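 Kinetic calcium-flux fluorescence (2 min, 1 sec intervals) after compound addition in agonist mode. HTR2A-CHO cells were cultured 18 h, then dye-loaded 1 h at 37 C.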

[10] = target: Muscarinic acetylcholine receptor M1 (Homo sapiens) (UniProt P11229); test: Cholinergic receptor muscarinic 1 (CHRM1) small molecule agonists, cell-based qHTS assay (AID 1963589); also: nearly all actives have a fitted effect of over 35% in size
Summary of the method: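 Measures agonist-induced intracellular calcium rise. Stable human CHRM1 CHO line, 1 h dye load at 37 C, compounds from DMSO, kinetic fluorescence read.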

[11] = cAMP Responsive Elements (CRE) small molecule antagonists, cell-based qHTS assay (AID 1963591; active = well fitted inhibition curve with a large enough effect in the signal ratio in the repeat runs, not every such curve was filed as active; the % refers to the signal ratio)
Summary of the method: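 HEK293T cells carrying a CRE-driven beta-lactamase reporter receive compound and NKH477 (0.25 uM final) for 3 h. Fluorescence from LiveBLAzer B/G FRET substrate is read after 2 h at room temperature.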

[12] = target: Beta-2 adrenergic receptor (Homo sapiens) (UniProt P07550); test: Adrenergic beta2 receptor (ADRB2) small molecule antagonists, cell-based qHTS assay (AID 1963592); also: nearly all actives have a fitted effect of over 50% in size; also: potency is read from the fitted curve at half-maximal effect; as to activity change, negative = inhibition: series mostly up to about 92 µM
Summary of the method: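 Cells (CHO, stable ADRB2 overexpression) incubated 18-20hr at 37C; compounds added from DMSO; agonist mix (1nM isoproterenol, 100uM IBMX, 25uM Ro-20-1724) added; 0.5hr RT; d2-cAMP and anti-cAMP-cryptate added; 1hr RT; 665/615 nm read.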

[13] = target: D(2) dopamine receptor (Homo sapiens) (UniProt P14416); test: Dopamine D2 receptor (DRD2) small molecule agonists, cell-based qHTS assay (AID 1963594); also: nearly all actives have a fitted effect of over 35% in size
Summary of the method: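 cAMP accumulation in DRD2-HEK293 cells measured by HTRF after 1 h detection; compounds added 10 min before NKH477 (200nM […]) forskolin-analogue stimulation, 30 min at room temperature, with Ro20-1724 present at 0.1 mM final.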

[14] = target: D(2) dopamine receptor (Homo sapiens) (UniProt P14416); test: Dopamine D2 receptor (DRD2) small molecule antagonists, cell-based qHTS assay (AID 1963595; active = well fitted inhibition curve with a large enough effect in the signal ratio in the repeat runs, with a control signal flat; the % refers to the signal ratio; also: potency is read from the fitted curve at half-maximal effect)
Summary of the method: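 In this cell-based antagonist screen, compounds act for 10 min at room temperature before a 30 min challenge with 12 nM quinpirole and 200 nM NKH477. cAMP is quantified by HTRF competition in DRD2-HEK293 cells containing 0.1 mM Ro20-1724.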

[15] = target: 5-hydroxytryptamine receptor 2A (Homo sapiens) (UniProt P28223); test: 5-hydroxytryptamine receptor 2A (HTR2A) small molecule antagonists, cell-based qHTS assay (AID 1963586); also: nearly all actives have a fitted effect of over 45% in size; also: potency is read from the fitted curve at half-maximal effect
Summary of the method: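 Antagonist-mode intracellular calcium assay: DOI (4 nM) added after 5 min compound pre-incubation at room temperature to dye-loaded HTR2A-CHO cells. Fluorescence followed for 3 min, sampled every second.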

[16] = target: Muscarinic acetylcholine receptor M1 (Homo sapiens) (UniProt P11229); test: Cholinergic receptor muscarinic 1 (CHRM1) small molecule antagonists, cell-based qHTS assay (AID 1963588); also: nearly all actives have a fitted effect of over 40% in size; also: potency is read from the fitted curve at half-maximal effect
Summary of the method: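 CHRM1-CHO calcium-flux assay, antagonist mode. Cells were seeded 18 h, dye-loaded 1 h at 37 C and given compound for 5 min at RT, then acetylcholine was added at 50nM. FDSS fluorescence was read 3 min; 15 concentrations, three runs.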

[17] = target: Beta-2 adrenergic receptor (Homo sapiens) (UniProt P07550); test: Adrenergic beta2 receptor (ADRB2) small molecule agonists, cell-based qHTS assay (AID 1963593);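 also: CHO cells stably overexpressing human ADRB2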
Summary of the method: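 CHO cells stably over-expressing ADRB2 were plated overnight at 37C, then dosed with compounds plus a stimulation mix containing 100uM IBMX and 25uM Ro-20-1724 for 0.5hr at room temperature. cAMP was measured by HTRF competition, 1hr.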

[18] = target: KiSS-1 receptor (Homo sapiens) (UniProt Q969F8); test: Human kisspeptin (KISS1R) small molecule agonists, calcium flux assay in KISS1R-HEK293 cells (AID 1920064; active = well fitted activation curve with a large enough effect in the repeat runs)
Summary of the method: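 Kinetic calcium assay, 1 s sampling over 3 min at Ex/Em 480/540, in HEK293 cells engineered with human KISS1R; compounds delivered in DMSO after 1 h dye loading.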

[19] = cAMP Responsive Elements (CRE) small molecule agonists, cell-based qHTS assay (AID 1963590)
Summary of the method: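 A CRE-responsive beta-lactamase reporter in HEK 293T cells was used. Treatment ran 3 h at 37 C; detection used LiveBLAzer B/G FRET substrate for 2 h at room temperature.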

[20] = p53 small molecule agonists, cell-based qHTS assay: qHTS cell viability counter screen (AID 1963581); also: nearly all actives have a fitted effect of over 45% in size; also: potency is read from the fitted curve at half-maximal effect
Summary of the method: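 Following 5 h attachment, HCT-116 p53RE-bla cells took up compound for 16 h at 37 C; the reporter was read with B/G FRET substrate (2 h RT), and viability then via CellTiter-Glo ATP luminescence.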
% is scaled to controls: 0 for no effect and ±100 for the full control effect.

Chain of Muscarinic acetylcholine receptor M1 (Homo sapiens) (P11229 whole entry, looked up): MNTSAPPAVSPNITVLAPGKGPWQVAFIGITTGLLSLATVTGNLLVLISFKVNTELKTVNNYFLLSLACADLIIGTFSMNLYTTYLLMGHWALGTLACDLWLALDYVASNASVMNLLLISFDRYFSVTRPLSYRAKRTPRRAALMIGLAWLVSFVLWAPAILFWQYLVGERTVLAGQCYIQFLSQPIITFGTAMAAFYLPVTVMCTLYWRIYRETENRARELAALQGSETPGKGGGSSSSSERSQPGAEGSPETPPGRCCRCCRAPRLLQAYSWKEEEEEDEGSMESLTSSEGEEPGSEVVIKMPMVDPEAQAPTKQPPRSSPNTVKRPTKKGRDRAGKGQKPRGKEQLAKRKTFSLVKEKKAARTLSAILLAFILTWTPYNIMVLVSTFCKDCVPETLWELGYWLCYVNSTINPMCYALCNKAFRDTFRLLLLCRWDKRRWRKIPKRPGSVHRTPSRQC
Chain of 5-hydroxytryptamine receptor 2A (Homo sapiens) (P28223 whole entry, looked up): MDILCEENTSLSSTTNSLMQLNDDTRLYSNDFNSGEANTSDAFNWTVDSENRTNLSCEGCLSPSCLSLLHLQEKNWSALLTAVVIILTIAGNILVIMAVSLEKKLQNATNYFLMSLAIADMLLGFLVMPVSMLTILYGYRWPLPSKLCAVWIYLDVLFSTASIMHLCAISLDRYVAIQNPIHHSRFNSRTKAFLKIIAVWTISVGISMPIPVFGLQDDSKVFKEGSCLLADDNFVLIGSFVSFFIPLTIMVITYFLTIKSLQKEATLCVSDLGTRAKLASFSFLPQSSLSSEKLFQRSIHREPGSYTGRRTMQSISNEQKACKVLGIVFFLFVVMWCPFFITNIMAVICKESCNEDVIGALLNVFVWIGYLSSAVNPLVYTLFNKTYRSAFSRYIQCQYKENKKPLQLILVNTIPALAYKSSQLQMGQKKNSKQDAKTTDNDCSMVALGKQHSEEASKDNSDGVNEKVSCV
Chain of Beta-2 adrenergic receptor (Homo sapiens) (P07550 whole entry, looked up): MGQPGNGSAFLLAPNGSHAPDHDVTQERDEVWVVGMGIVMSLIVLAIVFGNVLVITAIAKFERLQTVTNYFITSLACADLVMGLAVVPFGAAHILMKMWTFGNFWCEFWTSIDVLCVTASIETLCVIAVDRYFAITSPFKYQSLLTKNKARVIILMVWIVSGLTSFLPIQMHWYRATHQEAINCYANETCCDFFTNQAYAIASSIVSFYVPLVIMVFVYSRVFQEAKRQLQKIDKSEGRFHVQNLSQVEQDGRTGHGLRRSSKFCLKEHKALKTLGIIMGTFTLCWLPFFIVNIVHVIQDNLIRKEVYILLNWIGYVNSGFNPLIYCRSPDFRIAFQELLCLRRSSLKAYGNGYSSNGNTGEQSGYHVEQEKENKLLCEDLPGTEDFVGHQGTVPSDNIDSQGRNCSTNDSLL
Chain of KiSS-1 receptor (Homo sapiens) (Q969F8 whole entry, looked up): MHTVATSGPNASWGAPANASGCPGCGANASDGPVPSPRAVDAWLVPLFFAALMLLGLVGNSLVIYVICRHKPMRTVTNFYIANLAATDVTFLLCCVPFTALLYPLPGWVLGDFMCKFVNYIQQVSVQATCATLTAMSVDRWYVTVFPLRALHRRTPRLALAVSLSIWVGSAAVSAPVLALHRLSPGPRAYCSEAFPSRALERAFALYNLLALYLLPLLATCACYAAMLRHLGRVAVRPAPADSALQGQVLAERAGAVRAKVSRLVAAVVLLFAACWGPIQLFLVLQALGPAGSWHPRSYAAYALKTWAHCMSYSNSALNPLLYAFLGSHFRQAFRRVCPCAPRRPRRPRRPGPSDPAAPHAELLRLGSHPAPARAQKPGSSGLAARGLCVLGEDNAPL
Chain of D(2) dopamine receptor (Homo sapiens) (P14416 whole entry, looked up): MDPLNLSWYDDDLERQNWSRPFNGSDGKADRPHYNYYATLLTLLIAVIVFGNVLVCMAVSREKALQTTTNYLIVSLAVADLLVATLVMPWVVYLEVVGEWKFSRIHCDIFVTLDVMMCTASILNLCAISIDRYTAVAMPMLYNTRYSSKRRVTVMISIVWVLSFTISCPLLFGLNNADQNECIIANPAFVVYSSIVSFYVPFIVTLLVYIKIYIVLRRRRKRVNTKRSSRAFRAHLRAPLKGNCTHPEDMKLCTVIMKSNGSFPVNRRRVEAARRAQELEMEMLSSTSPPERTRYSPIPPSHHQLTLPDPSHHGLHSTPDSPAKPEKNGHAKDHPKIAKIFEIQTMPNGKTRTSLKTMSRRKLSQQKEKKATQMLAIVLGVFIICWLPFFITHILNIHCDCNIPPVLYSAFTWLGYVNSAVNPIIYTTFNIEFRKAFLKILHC
Chain of Gonadotropin-releasing hormone receptor (Homo sapiens) (P30968 whole entry, looked up): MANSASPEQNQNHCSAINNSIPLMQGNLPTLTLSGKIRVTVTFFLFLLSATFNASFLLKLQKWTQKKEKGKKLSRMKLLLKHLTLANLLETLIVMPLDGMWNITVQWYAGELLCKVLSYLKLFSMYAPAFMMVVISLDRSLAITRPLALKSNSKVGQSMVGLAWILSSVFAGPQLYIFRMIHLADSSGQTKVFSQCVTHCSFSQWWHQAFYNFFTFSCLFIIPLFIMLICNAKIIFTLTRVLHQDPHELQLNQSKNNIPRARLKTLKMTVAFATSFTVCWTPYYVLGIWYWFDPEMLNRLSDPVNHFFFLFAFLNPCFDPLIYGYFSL

CNCC[C@@H](Oc1ccccc1C)c1ccccc1
inactive: Potency [1] | Potency [2] | Potency [3] | Potency [4] | Potency [5] | Potency [6] | Potency [7] | Potency [8] | Potency [9] | Potency [10] | Potency [11] | Potency [12] | Potency [13] | Potency [14]

CCCC(=O)O[C@]1(C(=O)CCl)[C@@H](C)C[C@H]2[C@@H]3CCC4=CC(=O)C=C[C@]4(C)[C@@]3(F)C(=O)C[C@@]21C
inactive: Potency [1] | Potency [2] | Potency [3] | Potency [4] | Potency [5] | Potency [6] | Potency [7] | Potency [8] | Potency [15] | Potency [9] | Potency [16] | Potency [10] | Potency [12] | Potency [17] | Potency [14]

N[C@@H](C(=O)N[C@@H]1C(=O)N2C(C(=O)O)=C(Cl)CS[C@H]12)c1ccccc1
inactive: activity, positive = activation [1] -7.33% [at 8.39 µM] | activation [18] -2.2% [at 6.97 µM] | activation [3] -0.0598% [at 5.23 µM] | activation [4] 0.17% [at 5.99 µM] | activation [5] -0.141% [at 5.99 µM] | activity change, negative = cytotoxicity [6] 3.89% [at 5.99 µM] | activity change, negative = cytotoxicity [7] 0.042% [at 5.99 µM] | activation [8] 0.331% [at 5.99 µM] | activation [9] -1.95% [at 7.02 µM] | activity, negative = inhibition [16] 6.01% [at 5.58 µM] | activation [10] -0.906% [at 6.97 µM] | activation [19] -0.664% [at 8.39 µM] | activity change, negative = inhibition [11] -10.2% [at 8.39 µM] | activity change, negative = inhibition [14] 6.7% [at 8.38 µM]

COC(=O)C1=C(C)NC(COC(N)=O)=C(C(=O)OC(C)C)C1c1cccc(Cl)c1Cl (stereo not given)
active: Potency [5] 19.9 µM
inactive: Potency [1] | Potency [18] | Potency [3] | Potency [6] | Potency [15] | Potency [9] | Potency [16] | Potency [10] | Potency [12] | Potency [13] | Potency [14]

O=C(Nc1ccccc1)c1cc(Cl)ccc1O
active: Potency [1] 13.7 µM | Potency [3] 12.3 µM | Potency [20] 40.8 µM
inactive: Potency [18] | Potency [4] | Potency [5] | Potency [15] | Potency [9] | Potency [10] | Potency [13] | Potency [14]

CC[C@H]1CC[C@H](NCc2cc3c(cc2OC)[C@H]2C[C@H]2C(=O)N3C)[C@H](c2ccccc2)N1
inactive: Potency [18] | Potency [3] | Potency [4] | Potency [6] | Potency [15] | Potency [9] | Potency [11] | Potency [12] | Potency [14]
active: Potency [1] 30.6 µM

CN1CCCN(C(c2ccccc2)c2ccc(Cl)cc2)CC1 (stereo not given)
inactive: Potency [1] | Potency [3] | Potency [4] | Potency [6] | Potency [7] | Potency [9] | Potency [10] | Potency [19] | Potency [11] | Potency [17] | Potency [13]
active: Potency [16] 0.0231 µM | Potency [14] 26.6 µM

C=C1C(=C/C=C2\CCC[C@]3(C)[C@@H]([C@H](C)/C=C/[C@@H](O)C4CC4)CC[C@@H]23)C[C@@H](O)C[C@@H]1O
inactive: Potency [1] | Potency [18] | Potency [6] | Potency [7] | Potency [20] | Potency [10] | Potency [12] | Potency [13] | Potency [14]

COc1ccc(OC(F)(F)F)cc1CN[C@H]1CCCN[C@H]1c1ccccc1
inactive: Potency [1] | Potency [18] | Potency [3] | Potency [4] | Potency [5] | Potency [7] | Potency [20] | Potency [8] | Potency [15] | Potency [16] | Potency [10] | Potency [17]

CNCCCCOc1ccccc1Cc1ccccc1
inactive: Potency [1] | Potency [18] | Potency [3] | Potency [4] | Potency [5] | Potency [7] | Potency [20] | Potency [8] | Potency [16] | Potency [10] | Potency [19] | Potency [11] | Potency [13] | Potency [14]
active: Potency [15] 0.115 µM | Potency [9] 10.7 µM | Potency [12] 8.41 µM

CCOC(=O)COc1ccc2c(c1)CC(NCC(O)c1cccc(Cl)c1)CC2 (stereo not given)
inactive: Potency [1] | Potency [3] | Potency [4] | Potency [5] | Potency [6] | Potency [20] | Potency [8] | Potency [15] | Potency [10] | Potency [17]
active: Potency [9] 31.2 µM

COC(=O)CC(C)CCC=C(C)C (stereo not given)
active: Potency [1] 68.6 µM | Potency [6] 45.8 µM
inactive: Potency [18] | Potency [3] | Potency [4] | Potency [5] | Potency [20] | Potency [8] | Potency [15] | Potency [9] | Potency [16] | Potency [10] | Potency [19] | Potency [11] | Potency [12] | Potency [17] | Potency [13] | Potency [14]

O=C(Nc1ncc([N+](=O)[O-])s1)c1cccs1
active: Potency [1] 1.06 µM
inactive: Potency [18] | Potency [4] | Potency [5] | Potency [6] | Potency [20] | Potency [8] | Potency [9] | Potency [16] | Potency [10] | Potency [11] | Potency [13] | Potency [14]

CC(CN(C)C)CN1c2ccccc2CCc2ccccc21 (stereo not given)
active: Potency [14] 23.7 µM
inactive: Potency [1] | Potency [18] | Potency [3] | Potency [4] | Potency [6] | Potency [7] | Potency [9] | Potency [16] | Potency [10] | Potency [13]
